RGS16-Gao – modulators of RGS16 binding to Galphao, primary screen, biochemical, human proteins, multiplexed bead flow cytometry. 220,000 tested, 0.38% active. binding response (% of control), % at 10 µM. AID 1441, 2008. bead-based flow cytometry RGS16-Galphao binding, fluorescence; actives lie on both sides;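 also: Galphao activated by GDP with aluminum fluoride before binding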
Target sequence (O15492 whole entry, looked up): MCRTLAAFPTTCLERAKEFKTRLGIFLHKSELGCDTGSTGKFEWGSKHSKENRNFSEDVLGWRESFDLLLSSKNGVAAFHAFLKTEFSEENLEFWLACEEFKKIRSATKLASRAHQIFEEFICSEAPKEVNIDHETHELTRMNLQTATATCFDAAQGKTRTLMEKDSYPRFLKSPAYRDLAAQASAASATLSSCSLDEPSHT
Target sequence (P09471 whole entry, looked up): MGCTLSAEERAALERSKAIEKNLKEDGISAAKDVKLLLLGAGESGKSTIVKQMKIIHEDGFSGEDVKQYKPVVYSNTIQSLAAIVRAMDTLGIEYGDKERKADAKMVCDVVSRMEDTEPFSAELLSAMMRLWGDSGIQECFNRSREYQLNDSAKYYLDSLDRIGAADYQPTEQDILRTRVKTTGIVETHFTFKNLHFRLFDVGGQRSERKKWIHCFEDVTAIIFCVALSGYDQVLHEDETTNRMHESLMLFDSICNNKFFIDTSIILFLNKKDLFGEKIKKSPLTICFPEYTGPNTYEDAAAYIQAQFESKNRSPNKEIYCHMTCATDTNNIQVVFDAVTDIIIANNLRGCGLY
RGS8-Gao reg – RGS8-Galphao binding modulators, primary screen, biochemical, multiplexed bead flow cytometry. Guanine nucleotide-binding protein G(o) subunit alpha (Homo sapiens), P09471. actives lie on both sides. response (percent of control binding), % at 10 µM. 220,000 tested, 0.34% active. AID 1423, 2008; in the data active = response below about 60% or above about 140%; inactive = in between;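 also: Galphao activated as the GDP aluminium fluoride complex binding bead-coupled RGS8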
Target sequence (P09471 whole entry, looked up): as above
RGS4-Gao reg – modulators of RGS4 binding to Galphao, primary screen, biochemical, multiplexed bead flow cytometry; actives lie on both sides; binding response (% of control), % at 10 µM; 220,000 tested, 0.33% active; AID 1415, 2008; in the data active = binding response below about 49% or above about 150%; inactive = in between;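 also: fluorescent Galphao activated with aluminum fluoride binding bead-coupled RGS4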
GSH fluor – compound fluorescence on glutathione beads, profiling panel, artefact control, biophysical, 488/530 nm, flow cytometry. 190,000 tested, 0.25% active. fluorescence (KMESF) at 10 µM. GSH beads flow cytometry, compound fluorescence 488/530 nm; hits give high values; in the data active = fluorescence above about 89;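 also: glutathione beads carrying GST-tagged Bcl family fusion proteins plus one bare bead set; values are compound well signal with DMSO vehicle wells as background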
Avidin bead fluor – green autofluorescence of compounds with avidin beads – biophysical, 488/530 nm, flow cytometry, artefact control, profiling panel; 220,000 tested, 0.38% active; AID 1775, 2009; compound fluorescence 488/530 nm; hits give high values; fluorescence (KMESF) at 10 µM; in the data active = fluorescence above about 47
RGS7-Gao reg – RGS7-Galphao binding modulators, primary screen, biochemical, multiplexed bead flow cytometry | actives lie on both sides | binding response (% of control), % at 10 µM | 220,000 tested, 0.35% active; in the data active = binding response below about 49% or above about 150%; inconclusive = no clear call, values can overlap the other calls; inactive = in between;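 also: fluorescent Galphao held in activated GDP-AlF4 state binding bead-coupled RGS7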
RGS4-Gao HTS – modulators of RGS–Galpha-o binding, primary screen, biochemical, multiplexed beads, flow cytometry, RGS4/7/8/16/19; shares compounds with RGS16-Gao; multiplexed bead flow cytometry; RGS4–Galpha-o binding response, % at 10 µM; 1,600 tested, 99% active; AID 1504, 2009;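 also: fluorescently labeled Galpha-o bound to GDP with aluminium fluoride binding biotinylated RGS beads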
Biotin-avidin – disruption of biotin probe capture by avidin, counter-screen for RGS protein interaction modulators, biochemical, flow cytometry, bead-based; shares compounds with RGS16-Gao; streptavidin beads, fluorescein-biotin binding; inhibition, % at 10 µM; 1,700 tested, under 10 active; AID 1783, 2009;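 active = inhibition above 50%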;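 also: median green fluorescence of gated singlet beads compared with DMSO control wells; 0% = DMSO wells and 100% = complete loss of bead fluorescence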
RGS8-Gao confirm – RGS8-Galphao binding modulators, confirmation, biochemical, multiplexed bead flow cytometry, single concentration. shares compounds with RGS16-Gao. bead-based flow cytometry RGS8-Galphao binding, fluorescence; actives lie on both sides. binding response (% of control), % at 10 µM. 1,700 tested, 3% active; in the data active = binding response below about 72% or above about 130%; inactive = in between;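 also: Galphao activated as GDP AlF4 complex before binding bead RGS8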
RGS7-Gao confirm – RGS7-Galphao binding modulators, confirmation, biochemical, multiplexed bead flow cytometry, single concentration; shares compounds with RGS16-Gao; bead-based flow cytometry RGS7-Galphao binding; actives lie on both sides; response (percent of control binding), % at 10 µM; 1,700 tested, 7.8% active; in the data active = response below about 75% or above about 130%; inactive = in between;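 also: fluorescent Galphao activated with GDP and aluminum fluoride binding bead-coupled RGS7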
RGS16-Gao single – modulators of RGS16-Galphao protein binding, confirmation, biochemical, single concentration, multiplexed bead flow cytometry; shares compounds with RGS16-Gao; bead-based flow cytometry; actives lie on both sides; response (% of control binding), % at 10 µM; 1,700 tested, 4% active; in the data active = response below about 74% or above about 130%; inactive = in between;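 also: Galphao activated as the GDP aluminium fluoride complex binding bead-coupled RGS16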
RGS4-Gao single – modulators of RGS4-Galphao protein binding, confirmation, biochemical, single concentration, multiplexed bead flow cytometry; shares compounds with RGS16-Gao; actives lie on both sides; binding response (% of control), % at 10 µM; 1,700 tested, 4% active; in the data active = binding response below about 74% or above about 130%; inactive = in between
RGS19-Gao single – regulators of RGS19-Galphao binding, confirmation, biochemical, single point, multiplexed bead flow cytometry | AID 1841, 2009 | 1,700 tested, 5% active | bead-based flow cytometry RGS19-Galphao binding; actives lie on both sides | response (percent of control binding), % at 10 µM | shares compounds with RGS16-Gao; in the data active = response below about 50% or above about 160%; inactive = in between;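 also: 100% = no compound control and 0% = blank background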
Starred values were filed as active, the others as inactive; i = inactive; ? = inconclusive; . = no result shown; [ ] = another dose, or the depositor's remark. This is a sample that favours compounds with a hit; in the whole collection about 1.2% have one here. Unless noted, no rule for the calls is given here.

SMILES	RGS16-Gao	RGS8-Gao reg	RGS4-Gao reg	GSH fluor	Avidin bead fluor	RGS7-Gao reg	RGS4-Gao HTS	Biotin-avidin	RGS8-Gao confirm	RGS7-Gao confirm	RGS16-Gao single	RGS4-Gao single	RGS19-Gao single
N#C/C(=C\c1ccc(N2CCCCC2)o1)C(N)=O	101	104	104	18	11	103	.	.	.	.	.	.	.
COc1cc(CCC(=O)O)on1	-8.1*	20*	-10*	.	-1	?	.	-1	98	81	94	90	80
CC1=CC2=NC(=O)/C(=C\c3ccc(-c4ccc(Cl)cc4)o3)C(=N)N2O1	429	115	153*[activator]	9	208*	167*[activator]	.	2	103	101	113	96	236*[activator]
COc1ccc2nc(N/C(N)=N/C(=S)Nc3c(C)cccc3C)nc(C)c2c1	203*[activator]	119	113	22	9	118	113*	1	99	99	103	99	88
C=C(C)c1cccc(C(C)(C)NC(=O)N2CCN(CC)CC2)c1	109	104	100	19	32	98	.	.	.	.	.	.	.
Cc1cc(N2CCN(c3nnnn3-c3ccccc3)CC2)n2ncnc2n1	554	140*[activator]	131	31	3	120	131*	0	95	85	95	90	111
COc1ccc(CCNC(=O)CN2C(=O)NC(C)(c3ccc([N+](=O)[O-])cc3)C2=O)cc1 (configuration not stated)	102	102	102	18	11	100	.	.	.	.	.	.	.
O=C1c2ccccc2C(=O)N1CCCCN(C(=O)c1cc([N+](=O)[O-])cc([N+](=O)[O-])c1)c1ccc(Cl)cc1	16*	71	91	5	10	89	91*	i	102	102	110	104	120
O=C(NCC(O)CN1CCOCC1)c1ccc([N+](=O)[O-])cc1 (configuration not stated)	98	101	99	22	5	100	.	.	.	.	.	.	.
CCC(C)Sc1nc(O)cc(=O)[nH]1 (configuration not stated)	131	89	110	21	239*	248*[activator]	110*	2	98	104	100	101	88
COc1cc(C(=O)Nc2ccc(-n3cnnn3)c(C)c2)cc(OC)c1OC	24*	41*	25*	20	1	28*	.	0	108	106	117	105	121
CC1(C)CC(=O)c2cnc(NC(=O)CSC(=S)N3CCCCC3)nc2C1	102	101	102	.	7	?	.	.	.	.	.	.	.
Cc1ccc(C2=N/C(=C\N3CCCCC3)C(=O)O2)cc1	204*[activator]	115	198*[activator]	31	89*	169*[activator]	.	-2	101	101	101	103	99
CN(C)CCCNC(=O)c1ccc(/C=N/O)nc1	9.7*	12*	6.1*	13	0	-11*	.	-1	102	105	101	102	99
Cn1c(=S)n(CCC(=O)O)c2ccccc21	103	104	102	12	23	98	.	.	.	.	.	.	.
CS(=O)(=O)N1CCC(C(=O)NCc2ccc(F)cc2)CC1	102	100	101	18	9	?	.	.	.	.	.	.	.
O=C(Nc1ccc(Cl)c(-c2nc3ccccc3[nH]2)c1)c1ccc2c(c1)OCO2	215*[activator]	136	107	9	6	103	107*	0	106	106	108	104	100
Cc1ccc(N(CCC#N)C(=O)CCl)cc1C	21*	80	95	7	9	92	95*	0	101	102	103	104	107
COc1cc(C(=O)Nc2ccc3c(c2)CCN3C(C)=O)cc(OC)c1OC	170	109	207*[activator]	34	21	186*[activator]	.	0	107	112	111	106	118
O=C(N/N=C/c1cc([N+](=O)[O-])ccc1Cl)c1cc(-c2ccccc2)nc2ccccc12	105	104	97	.	7	?	.	.	.	.	.	.	.
CCc1c(C)sc(NC(=O)c2cccs2)c1C(=O)OC(C)C	99	101	100	28	11	100	.	.	.	.	.	.	.
CCC1CN(C(=O)Nc2ccc(C)cc2)c2cc(C)ccc2O1 (configuration not stated)	103	99	102	13	10	100	.	.	.	.	.	.	.
CC(=O)Nc1ccc(OC(=O)c2cc3cc(Br)cc(Br)c3oc2=O)cc1	19*	80	91	8	4	81	91*	-2	100	88	96	92	96
CC(C)(C)NC(=O)c1cccc(NC(=O)c2ccc(NC(=O)c3ccco3)cc2)c1	100	101	99	29	10	102	.	.	.	.	.	.	.

Screening data from PubChem BioAssay.
